Source: PubChem BioAssay AID2205 (University of Pittsburgh Molecular Library Screening Center, 2009)
In all, about 200,000 compounds went through this assay and about 1,600 (0.8%) were called active.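 How the source made its calls: active means plate Z-score above 3 for both tubulin-high and condensed-nucleus cell shares, with cell loss under 80%, at 10 µM; inactive means the rest, inconclusive results apart.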 For the sample, actives were picked, then their nearest neighbours and some compounds at random.

Test: microtubule stabilizers in HeLa cells, primary screen, imaging, high-content imaging (AID 2205);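 on % tubulin-high responders: anti alpha tubulin signal scored within the nucleus-defined area of each cell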;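 on toxicity: 0% = mean cell density of plate MIN control wells and 100% = no cells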
Details: HeLa tubulin immunostaining HCS, 24 h, at 10 µM; % Hoechst-high responders: measured here: nuclear condensation Hoechst responders, stronger effect = higher value, share of cells brighter than vehicle mean+2SD; % tubulin-high responders: stronger effect = higher value, share of cells brighter than vehicle mean+2SD; toxicity: measured here: cytotoxicity by cell density

Structure (SMILES) | % Hoechst-high responders [%] | % tubulin-high responders | toxicity [%]
CCCCCCCC1(C)NC(=O)N(CC(=O)Nc2cc(C)on2)C1=O (stereo not given) | 2.15 | 3.92% (inactive) | 9.17
O=[N+]([O-])c1cccc(Nc2c3ccccc3nc3ccccc23)c1 | 32.2 | 22% (active) | 46.2
CCCCCCCC[n+]1cccc(C(=O)N2c3c(nc(N)[nH]c3=O)NC(C)C2C)c1 (stereo not given) | 2.15 | 1.56% (inactive) | 7.45
CCN1CCN(C(=O)c2ccccc2N(C)S(=O)(=O)c2ccc(C)cc2)CC1 | 1.51 | 2.85% (inactive) | 4.04
Cc1ccc(S(=O)(=O)C2(S(=O)(=O)c3ccc(C)cc3)CCCC2)cc1 | 39.1 | 36.4% (active) | 67.7
COc1ccc(-c2csc(Nc3ccc(O)cc3)n2)cc1 | 4.55 | 6.13% (inactive) | 2.94
COc1ccc(/C=C/C(=O)Nc2ccc3c(c2)OCCO3)cc1OC | 1.93 | 1.43% (inactive) | 9.72
Cc1nn(C)cc1/C=N/NC(=O)c1sc2ccccc2c1Cl | 0.999 | 1.5% (inactive) | 12.2
S=C(NCc1ccc2c(c1)OCO2)NCc1ccco1 | 2 | 2.06% (inactive) | 3.56
C=CCOC(=O)C1=C(C)NC(SCC(=O)OCC)=C(C#N)C1c1ccc(C)cc1 (stereo not given) | 1.55 | 2.42% (inactive) | 8.87
CCCOC(=O)c1[nH]c2c(c1C)C(=O)CC(c1cc(OC)c(OC)c(OC)c1)C2 (stereo not given) | 1.51 | 5.08% (inactive) | 9.25
Cc1ccc(CNC(=O)C2CC(c3ccccc3[N+](=O)[O-])=NO2)o1 (stereo not given) | 2.18 | 1.45% (inactive) | 2.23
CCCC(=O)Nc1nc2ccc(NC(=O)c3c(F)c(F)c(OC)c(F)c3F)cc2s1 | 44.1 | 12.2% (active) | 35.6
CN(NC(=O)c1ccccc1)c1nc2ccccc2nc1C(F)(F)F | 38 | 48.6% (active) | 33.5
COC(=O)C1=C(C)OC(N)=C(C#N)C1c1cc(OC)ccc1OC (stereo not given) | 4.1 | 4.68% (inactive) | 10.9
CC(C)(C)c1nc2ccccc2c(=O)n1N1C(=O)c2ccccc2C1=O | 13.9 | 28.9% (active) | 37.9
Cc1ccccc1-c1nc(C#N)c(NCc2ccco2)o1 | 2.06 | 1.4% (inactive) | 7.65
CCCn1c(SCC(=O)Nc2ccc(C)c(S(=O)(=O)N3CCOCC3)c2)n[nH]c1=O | 2.38 | 5.82% (inactive) | 5.63
Oc1ccc(Cl)cc1/C=N/c1nc2ccccc2[nH]1 | 3.67 | 2.45% (inactive) | 20.5
CCC1(CC)Cc2ccccc2-c2nc3ccccc3c(=O)n21 | 1.65 | 4.36% (inactive) | 6.77
COc1ccccc1C1SCCN1C(=O)c1ccc([N+](=O)[O-])cc1 (stereo not given) | 3.5 | 3.9% (inactive) | 3.11
Cc1ccc(C(=O)OCC(=O)NCc2ccc3c(c2)OCO3)s1 | 1.59 | 1.75% (inactive) | 6.77
COc1ccccc1C(=O)n1nc(-c2ccccc2)nc1N | 2.45 | 1.99% (inactive) | 31.9
CC1CCN(c2ccc([N+](=O)[O-])cc2C(N)=O)CC1 | 1.09 | 5.37% (inactive) | 13
COc1ccc(-c2cc(C(=O)NCc3ccco3)no2)cc1OC | 1.41 | 1.62% (inactive) | 8.27

Structure (SMILES) | % Hoechst-high responders [%] | % tubulin-high responders | toxicity [%]
O=C(N/N=C/c1coc2ccccc2c1=O)c1cc2ccccc2o1 | 2.07 | 3.76% (inactive) | 5.72
CCCCC(=O)NNC(=S)NC(=O)C(c1ccccc1)c1ccccc1 | 1.83 | 2.83% (inactive) | 2.74
Cc1ccc2nc(-c3ccncc3)cc(C(=O)Nc3ccc(OC(F)F)cc3)c2c1 | 37 | 13.9% (active) | 27.1
CCOC(=O)N/N=C/c1cn(Cc2ccccc2Cl)c2ccccc12 | 1.41 | 1.99% (inactive) | 3.67
Cc1cc(CNC(=O)c2cccc([N+](=O)[O-])c2)c2ccccc2n1 | 2.57 | 3.83% (inactive) | 1.18
CCOc1ccc(NC(=O)CCC(=O)N/N=C/c2ccc([N+](=O)[O-])s2)cc1 | 1.9 | 4.38% (inactive) | 12.5
COc1ccc(Nc2cc(C)nc(-n3nc(C)cc3C)n2)cc1 | 25.7 | 11.5% (inactive) | 60.4
O=C(c1cnn(-c2ccc(Cl)cc2)c1)c1ccccc1O | 3.19 | 3.73% (inactive) | 2.4
O=C(CSc1ccc2nnc(-c3ccccc3)n2n1)N1CCCc2ccccc21 | 4.1 | 2.62% (inactive) | 12.3
Cc1cccc(C)c1NC(=O)CSc1ccc([N+](=O)[O-])cn1 | 2.4 | 2.2% (inactive) | 2.93
CCc1nnc(NS(=O)(=O)c2ccc(N=Cc3c(C)[nH]n(-c4ccc(C)cc4)c3=O)cc2)s1 | 2.28 | 1.91% (inactive) | 6.1
Cc1ccc(NC(=O)CC2S/C(=N/N=C3\CCCc4ccccc43)NC2=O)cc1 (stereo not given) | 2.08 | 1.84% (inactive) | 8.37
C/[N+]([O-])=C\c1ccc([N+](=O)[O-])o1 | 1.53 | 1.72% (inactive) | 3.24
CCn1c(/C=C/Nc2ccccc2)[n+](CC)c2ccc(C(=O)OCC(F)(F)F)cc21 | 3.06 | 2.82% (inactive) | 0.486
NC(=O)c1ccc(NC(=O)COC(=O)c2c3c(nc4ccccc24)/C(=C\c2ccc4c(c2)OCO4)CCC3)cc1 | 1.77 | 5.36% (inactive) | 8.9
CC[C@H]1CN2CCc3cc(OC)c(OC)cc3[C@@H]2C[C@@H]1C[C@H]1NCCc2cc(OC)c(OC)cc21 | 20.9 | 55.7% (active) | 75.2
O=c1cc(-c2ccccc2)[nH]c2cc(F)ccc12 | 48.5 | 14.7% (inactive) | 37.5
COc1cccc(NC(=O)c2ccc(S(=O)(=O)N(C)C)cc2)c1 | 1.38 | 3.01% (inactive) | 1.8
O=C(O)CCN(Cc1ccccc1)S(=O)(=O)c1c(Cl)cccc1Cl | 1.31 | 2.16% (inactive) | 1.51
Cc1cc(C)c2c(c1)cc(C)c1nnc(SCC(=O)Nc3cc(C)on3)n12 | 18.1 | 40.6% (active) | 66.4
COc1ccccc1NC1=NC(c2ccc(Cl)cc2)N=C(N)N1 (stereo not given) | 46.7 | 18% (active) | 42.6
CN1CCN(C(=O)/C(=C\c2ccc3c(c2)OCO3)NC(=O)c2cccs2)CC1 | 1.07 | 1.67% (inactive) | 6.65
COC(=O)N/N=C/c1cn(CCCOc2ccc(C)cc2)c2ccccc12 | 1.65 | 1.39% (inactive) | 0.806
O=c1cc(N2CCCCC2)c(-c2ccccc2)nn1Cc1cccc(F)c1 | 0.91 | 7.03% (inactive) | 4.95
OCC1(CCOc2ccccc2)CCN(Cc2cn[nH]c2-c2ccccc2)CC1 | 2.29 | 2.29% (inactive) | 7.78

Structure (SMILES) | % Hoechst-high responders [%] | % tubulin-high responders | toxicity [%]
O=C(CSc1ccccn1)Nc1nc2c(ccc3ccccc32)s1 | 1.64 | 2.26% (inactive) | 7.1
CC(=O)c1ccc(Oc2cc(C)nc(-n3nc(C)cc3C)n2)cc1 | 57.9 | 17.9% (active) | 18.9
COc1ccc(C2C(C#N)=C(N)Oc3cc(N)ccc32)cc1OC (stereo not given) | 17.3 | 44.5% (active) | 68
CC1Cc2ccccc2N1S(=O)(=O)c1c(N)n(C)c(=O)n(C)c1=O (stereo not given) | 3.17 | 3.06% (inactive) | 7.69
O=[N+]([O-])c1ccc(Sc2n[nH]c(-c3ccco3)n2)nc1 | 1.75 | 2.25% (inactive) | 7.26
Cc1cccc(C)c1NC(=O)C(c1ccccc1)N1CC(=O)Nc2ccccc21 (stereo not given) | 2.09 | 3.96% (inactive) | 8.51
CN1CCN(c2ccc(NC(=O)c3ccc4c(c3)[nH]c(=O)n4Cc3ccc(F)cc3)cc2)CC1 | 2.93 | 3.59% (inactive) | 6.48
COc1ccccc1C(c1nnnn1CC1CCCO1)N1CCN(c2ccccc2)CC1 (stereo not given) | 1.03 | 3.39% (inactive) | 0.528
Fc1c(F)c(C(F)(F)F)c(F)c(F)c1N1CCN(c2ccc3nnc(C(F)(F)F)n3n2)CC1 | 7.05 | 6.71% (active) | 8.52
COc1ccc(-c2[nH]ncc2CN(C)Cc2c(C)n[nH]c2C)c(OC)c1 | 1.45 | 3.81% (inactive) | 16.7
CC(C)(O)C#Cc1ncc(C(F)(F)F)cc1Cl | 2.46 | 3.98% (inactive) | 7.29
CCOc1cccc(-n2nnnc2-c2ccc(OC)cc2)c1 | 43.4 | 37.6% (active) | 41.8
CC(=O)c1ccc(S(=O)(=O)Nc2ccc(C(=O)NCC(c3ccccc3)N(C)C)cc2)cc1 (stereo not given) | 1.41 | 1.91% (inactive) | 3.99
CN(C)CCCn1c(SCCN2C(=O)c3ccccc3C2=O)nc2ccccc2c1=O | 1.95 | 2.16% (inactive) | 6.21
CC1=C(C(=O)OCc2ccccc2)C(c2ccco2)n2ncnc2N1 (stereo not given) | 2.47 | 2.96% (inactive) | 10.1
O=C(COC(=O)c1cnc(Cl)c(Cl)c1)NCc1ccco1 | 2.45 | 2.71% (inactive) | 7.79
CCOc1cccc(C(=O)Nc2nnc(-c3cccs3)s2)c1 | 2.31 | 1.76% (inactive) | 5.03
CCOC(=O)c1nc(-c2ccc3c(c2)OCO3)[nH]c1C | 10.2 | 26.6% (active) | 43
C/C(CCC(=O)OC[C@H]1O[C@H](C#Cc2ccccc2)C=C[C@@H]1Oc1ccc(C)cc1)=N\OC[C@@H](O)[C@H]1O[C@@H]2OC(C)(C)O[C@@H]2[C@H]1O | 2.47 | 2.74% (inactive) | 9.27
O=C(/C(=C/c1cccc(Cl)c1)c1nc2ccccc2[nH]1)c1ccccc1 | 42.6 | 47.1% (active) | 68.7
COC(=O)Cc1ccc(NC(=S)NCc2ccccc2)cc1 | 2.07 | 4.23% (inactive) | 9.97
CCc1cc2cc(OC)ccc2nc1SCC(=O)Nc1cc(OC)c(OC)cc1C(=O)O | 1.91 | 2.13% (inactive) | 7.82
FC(F)(F)c1nnc2ccc(N3CCN(c4ccccc4)CC3)nn12 | 1.98 | 0.88% (inactive) | 7.36
CCOC(=O)c1[nH]c2c(c1C)C(=O)CC(c1ccc(N(C)C)cc1)C2 (stereo not given) | 1.67 | 6.74% (inactive) | 9.96
CCC1(C(=O)c2ccccc2)C(c2cccc([N+](=O)[O-])c2)C1(C(=O)OC)C(=O)OC (stereo not given) | 2.35 | 3.4% (inactive) | 3.29
